Screening data as filed in PubChem.
Most compounds without a hit are left out; they make up all but 1.2% or so of the library.
gsp agonist: gsp mutant agonism; gsp mutant cells, cAMP HTRF, 30 min; Potency, µM (doses to about 76.9 µM), hits mostly activators; 0.13% of 340,000 active; AID 624287; active = well fitted activation curve with a large enough effect; inconclusive = small, poorly fitted or top-dose-only effect, or another doubt; inactive = no such curve, though single readings can be large or run the other way; cell line not stated here;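 also: phosphodiesterase inhibitor Ro 20-1724 added with compounds to block cAMP breakdown; nearly all actives have a fitted effect of over 60% in size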
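Cells stably selected in G418 were plated at 2000/well, grown 16-24 hr, then given compounds in DMSO with the PDE inhibitor […] (300 uM solution added) for 30 min at 37C; cAMP was read by HTRF.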
CCT modulator: cytosolic chaperonin activity modulation; 0.3% of 360,000 active; activity change, % (no concentration beside the values), hits read low; purified chaperonin ATPase assay, HTRF ADP detection, 30 min; in the data active = activity change below about -30%
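ATPase activity: ADP formed was measured by HTRF Transcreener (665/615 nm ratio) after 30 min at 37 deg C with 10 uM ATP. Compounds screened at one 76 uM concentration against 40 or 20 nM TRiC in Tris pH 7.4/KCl/MgCl2/DTT buffer.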
RXFP1 ag: agonists of human relaxin receptor RXFP1; HEK293T-RXFP1 cAMP TR-FRET, 30 min; response scale: percent of porcine relaxin response, buffer zero; 0.3% of 370,000 active; Potency, µM (top dose mostly 57.5 µM), most hits filed as activators; AID 2676; also: nearly all actives have a fitted effect of over 60% in size
Target sequence (Q9HBX9 whole entry, looked up): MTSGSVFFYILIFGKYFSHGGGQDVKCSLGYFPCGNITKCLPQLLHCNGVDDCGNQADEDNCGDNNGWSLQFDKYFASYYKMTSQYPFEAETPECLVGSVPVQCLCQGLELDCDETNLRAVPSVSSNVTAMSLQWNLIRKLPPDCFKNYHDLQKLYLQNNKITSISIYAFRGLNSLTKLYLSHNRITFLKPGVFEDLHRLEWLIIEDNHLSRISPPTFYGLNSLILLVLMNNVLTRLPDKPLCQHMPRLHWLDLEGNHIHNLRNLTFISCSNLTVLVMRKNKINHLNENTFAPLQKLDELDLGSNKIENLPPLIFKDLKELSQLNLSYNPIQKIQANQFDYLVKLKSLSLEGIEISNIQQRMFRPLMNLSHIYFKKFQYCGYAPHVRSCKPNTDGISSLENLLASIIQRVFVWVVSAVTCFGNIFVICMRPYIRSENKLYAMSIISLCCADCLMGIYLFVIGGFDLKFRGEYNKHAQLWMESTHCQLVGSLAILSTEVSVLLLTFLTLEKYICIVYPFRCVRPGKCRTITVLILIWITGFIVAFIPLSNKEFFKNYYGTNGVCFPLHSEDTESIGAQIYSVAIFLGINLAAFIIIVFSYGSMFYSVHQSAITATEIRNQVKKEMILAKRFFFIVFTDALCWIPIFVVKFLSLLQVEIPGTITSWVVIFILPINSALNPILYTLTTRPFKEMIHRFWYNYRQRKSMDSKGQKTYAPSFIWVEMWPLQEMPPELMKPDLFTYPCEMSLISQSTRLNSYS
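Agonist response is measured as cAMP accumulation in an RXFP1-transfected HEK293T line under PDE4 inhibition. Values are scaled between buffer-only and 29 nM porcine relaxin, and EC50s come from standard Hill equation fits.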
RXFP1 antagonist: blocks the human relaxin receptor RXFP1; Q9HBX9; HEK293-RXFP1, relaxin-stimulated cAMP HTRF, 30 min; stronger effect = lower value; activity change, negative = inhibition, % at 57.5 µM; 0.59% of 350,000 active; AID 1259400;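 active = activity change of -60% or lower, but not beyond a set lower limit; inconclusive = change between -60% and -40%, or beyond the set limit; inactive = change above -40%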
MmCpn inh: inhibitors of Methanococcus maripaludis chaperonin TRiC (MmCpn); purified Mm-Cpn ATPase, ADP Transcreener TR-FRET; Potency, µM (titrated, usually from 76.9 µM), actives largely listed as inhibitors; 0.031% of 330,000 active; also: nearly all actives have a fitted effect of over 80% in size
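Quantitative HTS used 25 nM Mm-CPN and 10 uM ATP in magnesium/KCl Tris buffer, pH 7.4, with 1 mM DTT. Hydrolysis ran 30 min at 37°C; ADP was read by HTRF.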
gsp antag: antagonizes gsp, the McCune-Albright syndrome mutation; gsp-mutant cells, cAMP HTRF, 30 min; Potency, µM (doses to about 76.9 µM), actives largely listed as inhibitors; 0.4% of 340,000 active; AID 624288; calls by dose curve; cell line not stated here;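 also: intracellular cAMP measured with PDE inhibitor Ro 20-1724 present during compound exposure; nearly all actives have a fitted effect of over 65% in size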
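Cells, 2000/well, grown 16–24 h in DMEM 10% FBS with 0.5 mg/ml G418, then compounds plus […] (300 uM addition stock), 30 min at 37C. cAMP read by HTRF (cAMP-d2 and anti-cAMP antibody-K in lysis buffer) after 30 min RT.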
Hits are given with their value; i = inactive; ? = inconclusive; nt = not tested or not shown; ! = not confirmed by another sample; [ ] = dose if it differs, or a comment. Unless noted, calls follow the shape of the dose curve; as a rule, active = well fitted curve in the direction sought with a large enough effect; inconclusive = small, poorly fitted or top-dose-only effect, or another doubt; inactive = no such curve, though single readings can be large; an effect the other way counts as inactive or inconclusive.

SMILES	gsp agonist	CCT modulator	RXFP1 ag	RXFP1 antagonist	MmCpn inh	gsp antag
O=C(CSc1nnc(-c2ccccc2)c(-c2ccccc2)n1)NCc1ccco1	i	i	i	i	i	i
CCN(CC(=O)Nc1ccc(OC)cc1)C(=O)c1oc2c(Cl)cccc2c1C	i[15.4 µM]	i	i	-100	i	i
CCOc1ccc(NC(=O)c2oc3ccccc3c2NC(=O)C(C)(C)C)cc1	nt	nt	i	nt	nt	nt
CCCCCN1C(C(=O)c2ccccc2)=C(NC(=O)c2ccccc2Cl)c2ccccc2S1(=O)=O	nt	nt	i	i	nt	nt
CSc1nc(SCC(=O)O)c2sc3nc(-c4ccccc4)c4c(c3c2n1)CCC4	?	i	28µM	i	i	i
Cn1c(=O)c(=O)n(C)c2cc(C(=O)NCc3ccccc3Cl)ccc21	nt	nt	i	i	nt	nt
Cc1sc2ncn(CC(=O)NCC(=O)N(C)Cc3ccccc3)c(=O)c2c1C	11µM	i	i	i	i	i
C[C@H](Cc1ccccc1)Nc1ncnc2c1ncn2[C@@H]1O[C@H](CO)[C@@H](O)[C@H]1O	nt	i	11.2µM	nt	i	i
CC1CN(CCOc2cccc(Oc3ccccc3)c2)CC(C)O1 (stereo not given)	i	i	i	i	i	i
CC(=O)n1cc(C2CC(=O)OC3=C2CC(=O)C(C)(C)C3)c2ccccc21 (stereo not given)	i	-106	nt	i	nt	nt
C/C(=N/NC(=O)c1ccc(C)nc1)c1ccc2c(c1)CCCC2	i[15.4 µM]	i	i	-62	i	i
Cc1cccc(NC(=O)CSc2ccc3nnc(-c4cccnc4)n3n2)c1	i[15.4 µM]	i	?	i	i	i
O=C(Nc1cccc(C(F)(F)F)c1)c1ccc2snnc2c1	nt	nt	i	nt	nt	nt
COc1ccccc1N1CCN(S(=O)(=O)c2ccc(-c3cc(C(F)(F)F)on3)s2)CC1	nt	nt	i	i	nt	nt
COc1cccc(NC(=O)Cc2ccccc2)c1	nt	i	i	nt	i	i
O=C(CCn1c(=S)[nH]c2cc3c(cc2c1=O)OCO3)NCCc1ccccc1Cl	i	i	nt	i	nt	nt
CCc1cccc2c(CCO)c[nH]c12	nt	nt	nt	i	nt	nt
COc1cccc(NC(=O)CN(C)C(=O)c2cc(-c3ccccc3)nc3ccccc23)c1	i	i	i	i	i	?
CCCCOC(=O)c1ccc(NC(=O)c2c(OC)cccc2OC)cc1	11µM	i	i	i	i	i
[O-][n+]1cccc(/C(Cl)=N/OC[C@@H](O)CN2CCCCC2)c1	nt	nt	nt	i	nt	nt
COc1ccc(N(Cc2cccs2)C(=O)c2ccc(C(C)(C)C)cc2)cc1	nt	nt	i	-73	nt	nt
O=C(CSc1nc2ccsc2c(=O)n1CC1CCC(C(=O)O)CC1)c1ccc(Cl)cc1 (stereo not given)	i[15.4 µM]	i	i	i	i	22.4µM
O=C(c1ccco1)N1CCN(C(=O)c2cc(-c3ccncc3)nc3ccc(Br)cc23)CC1	i	i	nt	i	nt	?
COc1cccc(/C=N/Nc2nnc3c(n2)[nH]c2ccccc23)c1OC	i	i	i	-61	i	i
CC(=O)O[C@H]1CC[C@@]2(C)C(=CC[C@@H]3[C@@H]2CC[C@]2(C)C(C(C)=O)=CC[C@@H]32)C1	nt	nt	nt	i	nt	nt
SMILES	gsp agonist	CCT modulator	RXFP1 ag	RXFP1 antagonist	MmCpn inh	gsp antag
COc1ccccc1NC(=S)NC1CCCCC1	20µM	i	i	i	i	i
Cc1cc(C(=O)COC(=O)c2ccc(NC(=O)CC#N)cc2)c(C)n1-c1ccc(OC(F)F)cc1	i	i	nt	-62	i	i
COc1ccc2nc3oc(C(=O)NCCCOC(C)C)cc3cc2c1	?	i	i	i	i	50µM
Cc1c(NS(=O)(=O)c2cc(Br)cc3c2N(C(=O)C2CC2)CC3)c(=O)n(-c2ccccc2)n1C	i[15.4 µM]	i	i	i	i	i
O=C(CCn1c(=S)[nH]c2cc3c(cc2c1=O)OCO3)NCc1ccccc1Cl	i	i	?	-69.8	i	i
COc1ccc(-c2csc(Nc3ccccn3)n2)cc1OC	i[15.4 µM]	i	i	-84	i	i
CC(C)(C)c1ccc(C(=O)NCC(c2cccnc2)N2CCc3ccccc3C2)cc1 (stereo not given)	nt	nt	i	-77	nt	nt
C[C@@H]1CC[C@@]2(OC1)O[C@H]1C[C@H]3[C@@H]4CC[C@H]5C[C@@H](O)CC[C@]5(C)[C@H]4CC(=O)[C@]3(C)[C@H]1[C@@H]2C	nt	nt	nt	i	nt	nt
Cc1ccc(OCC(=O)N2CCN(c3nnc(-c4ccc(C)cc4)c4ccccc34)CC2)cc1	i	i	i	i	i	35µM
CN1CCN(C(=O)C23CC4CC(C)(CC(C)(C4)C2)C3)CC1	i	i	i	i	i	i
O=C1C(=O)N(CCCN2CCOCC2)C(c2ccc(F)cc2)/C1=C(\O)c1ccc2c(c1)OCCO2 (stereo not given)	32µM	i	?	i	i	i
COC(=O)N/N=C/c1ccc(OS(=O)(=O)c2ccc(C)cc2)c(OC)c1	i[15.4 µM]	i	i	i	i	i
Cc1ccccc1N(CC(=O)NC1CCCC1)C(=O)CS(=O)CC(=O)Nc1ccc2c(c1)OCO2 (stereo not given)	i	i	i	i	i	i
O=C(Cc1ccc(Cl)cc1)Nc1ccccc1N1CCN(C(=O)c2ccccc2)CC1	i	i	i	i	i	28.2µM
CC(C)(C)Cc1nnc(NC(=O)c2ccco2)s1	i	-76	i	i	i	i
CCS(=O)(=O)Nc1ccc(C2=NN(C(=O)c3ccco3)C(c3cccc(F)c3)C2)cc1 (stereo not given)	i	i	i	i	i	22.4µM
O=C(C1CCCCC1)N1CCN(c2ccnc3cc(Cl)ccc23)CC1	i[15.4 µM]	i	i	i	i	35µM
COc1ccc(-c2cc(=O)c3ccccc3o2)cc1	i	-45.8	i	i	i	i
O=C(O)c1ccccc1C(=O)c1ccc(N2CCCC2)c([N+](=O)[O-])c1	i[15.4 µM]	i	i	i	i	i
CCOC(=O)N1CCC(NC(=O)c2ccc3c(c2)N(Cc2ccc(Cl)cc2)C(=O)c2ccccc2S3(=O)=O)CC1	nt	nt	i	nt	nt	nt
Cc1ccc(-c2ccc(CCC(=O)O)n2-c2cccc(C)c2C)cc1	nt	nt	i	i	nt	nt
O=C(CSc1ncn[nH]1)N1N=C2/C(=C/c3ccccc3)CCCC2C1c1ccccc1 (stereo not given)	?	i	i	i	i	35µM
NC(=S)NN=C1CCCCCCCCC1	i	i	nt	i	nt	i
CCCCN(CC)CCNC(=O)c1cc2c(-c3ccc(Cl)cc3)nn(C)c2s1	?	i	i	-103.8!	i	i
COc1ccc(C2NC(=O)NC(C)=C2C(=O)Nc2cc(C)cc(C)c2)c(OC)c1 (stereo not given)	nt	nt	i	nt	nt	nt
Cc1cccc(OCC(O)CNC(C)(C)C)c1C (stereo not given)	nt	nt	nt	i	nt	nt
Cc1cc(C)c(NC(=O)C(=O)NCC(c2cccnc2)N2CCN(Cc3ccccc3)CC2)c(C)c1 (stereo not given)	nt	nt	i	i	nt	nt
Cc1ccc(-c2nc3ncccc3o2)cc1NC(=O)c1cccs1	i	i	i	i	i	35µM
CC(=O)OCCNc1cc(Sc2nc3ccccc3[nH]2)c2nonc2c1[N+](=O)[O-]	?	i	i	-78	i	?
O=C(NCCc1cccs1)c1ccc(Cn2c(SCc3ccc(F)cc3)nc3cccnc32)cc1	nt	nt	i	i	nt	nt
